To fix the notation:
B1: ENSMUSG00000042529.429|Kcnj12|20:25;182:186 (ssRNA)
RNA: GGGAGUUCUACAGUCCGACGAUCGCUUCGAUAUCCGCAUGCUAAUGUCAGUGGCUUGGGUGCACACACGAGAGAGAGAGAGAGAGAGAGAGAGAGAGAGAGAGAGAGAGAGAGAGAGAGCUGCACAGGAUGAAGCAGCUGCCCUGAGCCCAUCUGGUGCUGUGCACCUGGUCCUUGUCCAGCCGAGGGCCUGGGGGCAGAAGAACACACCAUAGGGAGGCCCUUCAUACGGUGUCUGCCCUAUGUGAGGUCAUAGAAUGUUAAAUCUAUUUUAAACGGUGAAACUGGAGAAUUUUCAUGUUAUCUCUUGCGGUCGCACUAGUGUGGAAUUCUCGGGUGUCAAGG
B2: ENSMUSG00000061578.155|Ksr2 (ssRNA)
RNA: GGGAGUUCUACAGUCCGACGAUCGCUUCGAUAUCCGCAUGCUAUAUGCAUGAUGGGUUACAUGGGUGUGUGUGUGUGUGUAACUGUUUACAAUGGUCUCCCUGCCUCUCACGGGCUGUGUUCCAGGAGAAUGCACAUAGAGAGGUUCUGUGGUCUCUGCUGUCGCCUGGUGCUGAAUCCUGAGUGGUUUCCCCACUGAGGACCCUGUGACCCUGUGACCCUUGGCCCCUCCCUUAUUGUGCACACUCAGCACCCCAUCUUCCAAGCCUUUCUUCAUCCCCCACCUUCUUUUGGGAAGGGGUGGCUCUUGCGGUCGCACUAGUGUGGAAUUCUCGGGUGUCAAGG
B3: ENSMUSG00000090935.767|Synj2bp (ssRNA)
RNA: GGGAGUUCUACAGUCCGACGAUCGCUUCGAUAUCCGCAUGCUAAUUUUAAAAAUCAGUUUACUUUCAUCUUUUCUCUUUAGGCUUUCAAUAAAGACCAGAAGGACUGAUAGACAGCUAGAGAGGAUCGUGUAGGCAUCCAGAUUAGAAUGGAAGAAUCCAUUGAACAAUCUGAGAAAACUAAUCAGGUGUUGUUUUAAUCACAUUAGUUUUAAGUUAGAUACAUGCUCUUUGUAGUAUUUUGGGUUUUAUUGUGCAAAUAAGCAAUUAAAAUAUAUUUAGAAGCCAAGUAUAAUGGUACAUGUCUCUUGCGGUCGCACUAGUGUGGAAUUCUCGGGUGUCAAGG
B4: ENSMUSG00000058297.25|Spock2 (ssRNA)
RNA: GGGAGUUCUACAGUCCGACGAUCGCUUCGAUAUCCGCAUGCUAAAGACAGGCCAGAAGAGACCUGGACAACAGCAGGCAACUUAGCAAAUGGAUCCGGAAGUCAGUGCGGAGGACCCUGGCUCCAGUGGGGGAGGACUGGGGAGUGUGGCUUGUGUGUAUGUGUGAUAUGAGAUGUGUGUGUAUGAUGUGAGAUGUGAGUGUGUGAUGUGAGAUGUGUGUAUGUGAGAUGUGUGUGUGUGUGUGUGUGUGUGUGAUGUGAGUCACCCAAAGGUCCCUAUGUUAUUGAUUUUCAAAUGCACACUCUCUUGCGGUCGCACUAGUGUGGAAUUCUCGGGUGUCAAGG
B5: ENSMUSG00000058297.26|Spock2|95:99;103:116;125:136;150:156;165:174;180:205 (ssRNA)
RNA: GGGAGUUCUACAGUCCGACGAUCGCUUCGAUAUCCGCAUGCUAGGCCAGAAGAGACCUGGACAACAGCAGGCAACUUAGCAAAUGGAUCCGGAAGUCAGUGCGGAGGACCCUGGCUCCAGUGGGGGAGGACUGGGGACACACGCUACACACAUACACACAUAUGAGAACACACACAUACAUGUGAGAUGUGACACACACAUGUGAGAACACACAUACUGAGAACACACACACACACACACACACACACAUGUGAGUCACCCAAAGGUCCCUAUGUUAUUGAUUUUCAAAUGCACACUUUCACACUCUUGCGGUCGCACUAGUGUGGAAUUCUCGGGUGUCAAGG
B6: ENSMUSG00000058297.26|Spock2 (ssRNA)
RNA: GGGAGUUCUACAGUCCGACGAUCGCUUCGAUAUCCGCAUGCUAGGCCAGAAGAGACCUGGACAACAGCAGGCAACUUAGCAAAUGGAUCCGGAAGUCAGUGCGGAGGACCCUGGCUCCAGUGGGGGAGGACUGGGGAGUGUGGCUUGUGUGUAUGUGUGAUAUGAGAUGUGUGUGUAUGAUGUGAGAUGUGAGUGUGUGAUGUGAGAUGUGUGUAUGUGAGAUGUGUGUGUGUGUGUGUGUGUGUGUGAUGUGAGUCACCCAAAGGUCCCUAUGUUAUUGAUUUUCAAAUGCACACUUUCACACUCUUGCGGUCGCACUAGUGUGGAAUUCUCGGGUGUCAAGG
B7: ENSMUSG00000058297.23|Spock2 (ssRNA)
RNA: GGGAGUUCUACAGUCCGACGAUCGCUUCGAUAUCCGCAUGCUACCGACGGCCAGAAAGACAGGCCAGAAGAGACCUGGACAACAGCAGGCAACUUAGCAAAUGGAUCCGGAAGUCAGUGCGGAGGACCCUGGCUCCAGUGGGGGAGGACUGGGGAGUGUGGCUUGUGUGUAUGUGUGAUAUGAGAUGUGUGUGUAUGAUGUGAGAUGUGAGUGUGUGAUGUGAGAUGUGUGUAUGUGAGAUGUGUGUGUGUGUGUGUGUGUGUGUGAUGUGAGUCACCCAAAGGUCCCUAUGUUAUUGAUUUUCUCUUGCGGUCGCACUAGUGUGGAAUUCUCGGGUGUCAAGG
B8: ENSMUSG00000058297.22|Spock2|119:123;127:140;149:160;174:180;189:198;204:229 (ssRNA)
RNA: GGGAGUUCUACAGUCCGACGAUCGCUUCGAUAUCCGCAUGCUAAGGGUGCCGACGGCCAGAAAGACAGGCCAGAAGAGACCUGGACAACAGCAGGCAACUUAGCAAAUGGAUCCGGAAGUCAGUGCGGAGGACCCUGGCUCCAGUGGGGGAGGACUGGGGACACACGCUACACACAUACACACAUAUGAGAACACACACAUACAUGUGAGAUGUGACACACACAUGUGAGAACACACAUACUGAGAACACACACACACACACACACACACACAUGUGAGUCACCCAAAGGUCCCUAUGUUAUUCUCUUGCGGUCGCACUAGUGUGGAAUUCUCGGGUGUCAAGG
B9: ENSMUSG00000058297.23|Spock2|113:117;121:134;143:154;168:174;183:192;198:223 (ssRNA)
RNA: GGGAGUUCUACAGUCCGACGAUCGCUUCGAUAUCCGCAUGCUACCGACGGCCAGAAAGACAGGCCAGAAGAGACCUGGACAACAGCAGGCAACUUAGCAAAUGGAUCCGGAAGUCAGUGCGGAGGACCCUGGCUCCAGUGGGGGAGGACUGGGGACACACGCUACACACAUACACACAUAUGAGAACACACACAUACAUGUGAGAUGUGACACACACAUGUGAGAACACACAUACUGAGAACACACACACACACACACACACACACAUGUGAGUCACCCAAAGGUCCCUAUGUUAUUGAUUUUCUCUUGCGGUCGCACUAGUGUGGAAUUCUCGGGUGUCAAGG
B10: ENSMUSG00000058297.24|Spock2 (ssRNA)
RNA: GGGAGUUCUACAGUCCGACGAUCGCUUCGAUAUCCGCAUGCUAGCCAGAAAGACAGGCCAGAAGAGACCUGGACAACAGCAGGCAACUUAGCAAAUGGAUCCGGAAGUCAGUGCGGAGGACCCUGGCUCCAGUGGGGGAGGACUGGGGAGUGUGGCUUGUGUGUAUGUGUGAUAUGAGAUGUGUGUGUAUGAUGUGAGAUGUGAGUGUGUGAUGUGAGAUGUGUGUAUGUGAGAUGUGUGUGUGUGUGUGUGUGUGUGUGAUGUGAGUCACCCAAAGGUCCCUAUGUUAUUGAUUUUCAAAUGCUCUUGCGGUCGCACUAGUGUGGAAUUCUCGGGUGUCAAGG
B11: ENSMUSG00000061578.90|Ksr2|236:240 (ssRNA)
RNA: GGGAGUUCUACAGUCCGACGAUCGCUUCGAUAUCCGCAUGCUAUCUGAUUUUAGAGGUCCCAUUCCAAGAUGGAAGUCACCGGUUGCCGCUGAGCACACAAUUCUGAAGGACAGUAGGCAGUCCUGCAGGUCUUUUUUAGCACAGGGCCUCUCUGGGGACCAGUCCCUGGCCUUCACCCUUCUCCCAUUUUGUAAGAACACUGUUCUAACUCACCUCAUGCCCACGCUACCCUGGGCAACUGGAGAACACCAUAGCGUUUCAGCUGAUGUGACAUUUGCACACACCUUUACCAGUUCACCAUCCUCUUGCGGUCGCACUAGUGUGGAAUUCUCGGGUGUCAAGG
B12: ENSMUSG00000090935.515|Synj2bp (ssRNA)
RNA: GGGAGUUCUACAGUCCGACGAUCGCUUCGAUAUCCGCAUGCUAUGGAGGCCCAGUGUCUGCUACCCUUCUUGUAUCUGAUGGCAUGGGUAACAGCUCUGCCAUGGGCCUGCUUACUUCUAGUAUUCACCUCAGGGCUUGGAAAUUGGUUUUGAAAGGCUUUUAGACAUAGAAAGUAAAACUAAUGGCAAGGAGGAUAAAACACUGUUGUGUGUUGUAUUGUUGAUCUAAAUAAAAAAUAUCAUUGGUAGAAGUUUUACUUUGGUUGAUAAGGAUUCUGAUAACAUUUGGGUCUCCUUAGGAAACUCUUGCGGUCGCACUAGUGUGGAAUUCUCGGGUGUCAAGG
B13: ENSMUSG00000031028.314|Tub|85:89 (ssRNA)
RNA: GGGAGUUCUACAGUCCGACGAUCGCUUCGAUAUCCGCAUGCUAUUUCUAGAGGGCAGUAGGACUUCCAUGCUGGGGCUGGCCUAUCUCCUGAUGAAAGAUUACAGUGCCAUCUCCUUCCCAUAGUUCACACACUGCCCUCCCUCCCUGACUUUAUAGGGAGAAAUCUCCUGACAUUAGAGGUGAUAGAAACCAGAGCUUUAGUCUAGUCAGGCUGUUUCUCUGGGUUGACAAGUUUAAGGUUGAACAGGCUGAUUUCUGGAAUCUCAUGAGUGGAGGGGACCCUGGUGGUUAAGAGCGGAACUCUCUUGCGGUCGCACUAGUGUGGAAUUCUCGGGUGUCAAGG

Whole data set: some 9,900 sequences, median “r (bound/input frequency ratio)” near 0.7, cut for the highest 2% near 6.5. What follows is part of a selection rich in the highest values, with near analogues and random picks from the rest.

TDP-43, sequence (Q13148 whole entry): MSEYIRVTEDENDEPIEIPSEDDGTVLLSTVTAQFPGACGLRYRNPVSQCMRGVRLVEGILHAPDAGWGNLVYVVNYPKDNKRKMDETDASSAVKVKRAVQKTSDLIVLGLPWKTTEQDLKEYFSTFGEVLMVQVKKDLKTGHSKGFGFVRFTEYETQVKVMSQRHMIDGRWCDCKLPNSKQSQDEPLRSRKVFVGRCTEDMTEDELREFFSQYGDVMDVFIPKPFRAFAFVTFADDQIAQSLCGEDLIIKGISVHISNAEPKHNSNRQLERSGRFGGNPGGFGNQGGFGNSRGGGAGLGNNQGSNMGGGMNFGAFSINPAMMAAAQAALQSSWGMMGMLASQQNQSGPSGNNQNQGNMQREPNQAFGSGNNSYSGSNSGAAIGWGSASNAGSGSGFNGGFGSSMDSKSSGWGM

The assay has as its target TDP-43 (Homo sapiens, UniProt Q13148 1-414). The experiment in a line: RNA Bind-n-Seq with designed 260-mer pool; 25 mM Tris-HCl, 150 mM KCl, 3 mM MgCl2, BSA (printed 500 mg/mL), 20 units/mL SUPERase IN; pH not stated; 500 nM RNA pool, 1 h, 4 C; TDP-43 5, 50, 500 nM; high values mean tight binding. Particulars: protein: recombinant; tags: SBP (GST cleaved off with PreScission; pGEX-GST-SBP). In short, it runs like this:
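The incubation lasted 1 h at 4 °C and used 500 nM of an in vitro-transcribed 260-nt 3′ UTR oligo pool with recombinant SBP-tagged TDP-43 at 5, 50 or 500 nM immobilized on streptavidin beads. It took place in 25 mM Tris-HCl, 150 mM KCl, 3 mM MgCl2, BSA and SUPERase IN. Bound RNA was washed, eluted with biotin, converted to cDNA, PCR-amplified and sequenced to give R, each oligo's normalized abundance in the bound sample divided by that in input. Two independent protein batches provided the duplicates.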
With B1, the binding signal was 5.54 R (bound/input frequency ratio).

In the case of B2, the binding signal was 1.09 R (bound/input frequency ratio).

Regarding B3, the binding signal is 0.0267 R (bound/input frequency ratio).

Consider B4, for which the binding signal was 6.77 R (bound/input frequency ratio).

B5: the binding signal was 3.09 R (bound/input frequency ratio).

Regarding B6, the binding signal was 6.34 R (bound/input frequency ratio).

On to B7, for which the binding signal is 6.74 R (bound/input frequency ratio).

Take B8: the binding signal was 2.11 R (bound/input frequency ratio).

On to B9, for which the binding signal was 4.42 R (bound/input frequency ratio).

Regarding B10, the binding signal is 9.99 R (bound/input frequency ratio).

B11: the binding signal is 0.502 R (bound/input frequency ratio).

For B12, the binding signal is 0.412 R (bound/input frequency ratio).

In the case of B13, the binding signal was 1.56 R (bound/input frequency ratio).

(Values after article PMC12864922, “TDP-43 directly inhibits mRNA accumulation in neurites through modulation of mRNA stability”.)
